Test results published in PubChem BioAssay.
Calls of active or inactive are those of the source.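 The calls were made as follows, unless noted: active = inhibition at or above 50% at 10 µM; inactive = inhibition below 50%.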

Tests used:
[1] = inhibitors of TNFa-induced NFkB p65 translocation, primary screen, imaging, HUVEC, MLSMR starter and 10KST1 sets (AID 438;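 active = inhibition above 20% together with a positive visual image hit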;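 also: compound added about 3h40 before a 20 min TNFalpha stimulation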;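 as to inhibition: signal is the nuclear over cytoplasmic p65 intensity ratio per well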); settings: HUVEC TNFa-induced p65 nuclear translocation; cell count: measured here: nuclei count (cytotoxicity indicator), at 2.08 µM; inhibition: at 2 µM, stronger effect = higher value, 0% TNFa-plus-vehicle, 100% no-TNFa wells
[2] = reduction of polyQ htt aggregates in cells – imaging, exon1htt(103Q)mCFP cells, high-content imaging, primary screen (AID 483;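 active = visual image review flags a hit and inhibition of aggregation exceeds 20%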;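 also: compound exposure lasted 3 days before fixation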;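 as to nuclei count: percent of the per-plate median nuclei count of sample wells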); settings: exon1htt(103Q)mCFP cell line, aggregate imaging, at 2 µM; inhibition of aggregation: stronger effect = higher value; nuclei count: measured here: cell count, toxicity
[3] = endothelial E-selectin expression blockers – imaging, HUVEC, immunofluorescence, MLSMR starter and 10KST1 sets, primary screen (AID 487;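 active = visually confirmed hit in the image check and inhibition above 20%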;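 as to inhibition: signal is fraction of cell area covered by stained E-selectin grains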;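 as to nuclei count: 100% = median nuclei count of all wells on the same plate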); settings: HUVEC TNFalpha-induced E-selectin immunofluorescence imaging, at 2 µM; inhibition: stronger effect = higher value; nuclei count: measured here: cell number, toxicity
[4] = target: Voltage-gated potassium channel subunit beta-2 (Rattus norvegicus) (UniProt P62483); test: inhibitors of rat Kvbeta2 reductase activity – biochemical, NADPH fluorescence, primary screen (AID 622;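 active = fluorescence slope higher than the sample average by over 3 SD, cut at about -0.22 in these data, passing the limit was not always enough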;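 also: slope of raw intensity against log time taken from 70 to 1610 s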); settings: recombinant KvBeta, 4-cyanobenzaldehyde reduction, at 10 µM, stronger effect = higher value
Voltage-gated potassium channel subunit beta-2 (Rattus norvegicus), sequence (P62483 whole entry, looked up): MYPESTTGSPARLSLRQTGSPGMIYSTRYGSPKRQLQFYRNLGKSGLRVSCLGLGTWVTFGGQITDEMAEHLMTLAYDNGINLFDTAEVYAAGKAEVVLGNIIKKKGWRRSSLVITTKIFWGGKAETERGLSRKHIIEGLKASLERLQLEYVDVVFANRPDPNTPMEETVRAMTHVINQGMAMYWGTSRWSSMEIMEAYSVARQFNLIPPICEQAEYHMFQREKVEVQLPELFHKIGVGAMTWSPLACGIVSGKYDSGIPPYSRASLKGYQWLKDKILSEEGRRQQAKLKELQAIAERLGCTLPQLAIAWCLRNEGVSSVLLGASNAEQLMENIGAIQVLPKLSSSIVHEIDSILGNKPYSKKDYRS

[5] = target: Voltage-gated potassium channel subunit beta-2 (Rattus norvegicus) (UniProt P62483); test: enhancers of rat Kvbeta2 NADPH turnover – biochemical, NADPH fluorescence, primary screen (AID 623;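 active = NADPH fluorescence slope more negative than the mean of all samples by about 3 SD, 99.7% confidence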;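 also: fluorescence intensity change per second fitted from 20 to 320 s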); settings: Recombinant KvBeta, NADPH fluorescence decrease slope, 10 min; at 10 µM; stronger effect = lower value
[6] = target: Alpha-2C adrenergic receptor (Homo sapiens) (UniProt P18825); test: compounds altering alpha2C-coupled GIRK flux – cell-based, HEK293 alpha2C/GIRK1/2, thallium flux, primary screen (AID 624;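 active = fluorescence slope after compound addition differing from the mean of all screened samples at 99.7% confidence, in either direction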;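 also: slope of fluorescence ratio to pre-addition baseline per second over 15 to 24 s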); settings: thallium flux BTC fluorescence, at 10 µM, actives lie on both sides
Alpha-2C adrenergic receptor (Homo sapiens), sequence (P18825 whole entry, looked up): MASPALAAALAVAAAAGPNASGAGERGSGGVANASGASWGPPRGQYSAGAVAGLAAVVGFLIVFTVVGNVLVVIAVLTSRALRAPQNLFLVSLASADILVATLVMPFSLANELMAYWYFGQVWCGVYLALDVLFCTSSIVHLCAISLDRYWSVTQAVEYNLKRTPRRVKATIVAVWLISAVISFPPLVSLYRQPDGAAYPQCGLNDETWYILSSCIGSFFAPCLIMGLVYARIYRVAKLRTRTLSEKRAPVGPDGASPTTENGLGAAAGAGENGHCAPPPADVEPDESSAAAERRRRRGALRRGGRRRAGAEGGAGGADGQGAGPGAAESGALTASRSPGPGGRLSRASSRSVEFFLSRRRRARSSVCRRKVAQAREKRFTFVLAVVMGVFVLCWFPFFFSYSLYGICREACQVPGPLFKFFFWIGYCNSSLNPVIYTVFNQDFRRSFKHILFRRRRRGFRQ

[7] = blockers of RIG-like receptor reporter activation – cell-based, Sendai virus stimulus, luciferase, 10K MLSCN set, TLR/RLR signaling modifier project, primary screen (AID 602276); settings: HEK293 RL24 IRF3 luciferase reporter, at 10 µM, stronger effect = higher value;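 also: firefly luciferase from ISG56 promoter only with Renilla not read in this screen; 0% = Sendai virus plus DMSO and 100% = medium plus DMSO without virus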
[8] = TLR3 IRF3 reporter activation blockers – cell-based, poly I:C stimulus, luciferase, 10K MLSCN set, primary screen (AID 602277;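 active = inhibition of the reporter signal at or above 50%; inactive = inhibition below 50%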); settings: HEK293-TLR3 RL24 IRF3 luciferase reporter, at 10 µM, stronger effect = higher value

SMILES | cell count [1] | inhibition [1] | inhibition of aggregation [2] | nuclei count [2] | inhibition [3] | nuclei count [3] | fluorescence slope [4] | NADPH fluorescence slope [5] | slope [6] | inhibition [7] | inhibition [8]
Cc1cc(C(=O)CSc2nnc(-c3ccco3)o2)c(C)n1CC1COc2ccccc2O1 (stereo not drawn) | 393 | 0% (inactive) | 15.2% (inactive) | 90.2% | -115% (inactive) | 105% | -0.516 (inactive) | -2.2e-05 (inactive) | 0.00446 (inactive) | 9.81% (inactive) | 3.57% (inactive)
CCOC(=O)c1[nH]c(C)c(C(=O)NCc2ccccn2)c1C | 664 | -2.8% (inactive) | -6.6% (inactive) | 87.7% | -173% (inactive) | 114% | -0.51 (inactive) | -0.000223 (inactive) | 0.00562 (inactive) | 17.5% (inactive) | 14.1% (inactive)
CCOc1ccc(-c2nnn(CCC(=O)O)n2)cc1OC | 429 | 6.5% (inactive) | 15.2% (inactive) | 64.5% | -108% (inactive) | 118% | -0.612 (inactive) | 1.3e-05 (inactive) | 0.00471 (inactive) | 18.1% (inactive) | 9.91% (inactive)
CCOC(=O)Cn1c(=O)c(-c2ccccc2N)nc2ccccc21 | 620 | -1.8% (inactive) | 2.1% (inactive) | 124% | -50.2% (inactive) | 116% | -0.542 (inactive) | -3.7e-05 (inactive) | 0.00661 (inactive) | 12.3% (inactive) | 33.1% (inactive)
CNC(=O)CN(c1ccc(C(C)C)cc1)S(C)(=O)=O | 372 | -0.8% (inactive) | -4.8% (inactive) | 114% | 24.1% (inactive) | 114% | -0.397 (inactive) | 1.3e-05 (inactive) | 0.00372 (inactive) | 11% (inactive) | 35.7% (inactive)
CC(=O)c1cc(Cl)ccc1OC(=O)c1ccco1 | 475 | 0.5% (inactive) | -8.1% (inactive) | 106% | -48.1% (inactive) | 124% | -0.475 (inactive) | -9e-05 (inactive) | 0.00476 (inactive) | 18.4% (inactive) | 21% (inactive)
CC12CN3CC(C)(CN(C1)C3c1cc(Br)ccc1O)C2=O (stereo not drawn) | 305 | 0% (inactive) | 1.6% (inactive) | 121% | 39% (inactive) | 83.4% | -0.474 (inactive) | -4.6e-06 (inactive) | 0.00402 (inactive) | 3.76% (inactive) | 37.4% (inactive)
CCc1nc2sc3ccccc3c(=O)c2c(=O)n1Cc1ccco1 | 577 | 14.3% (inactive) | -3.1% (inactive) | 87.2% | 4.8% (inactive) | 112% | -0.568 (inactive) | -3.8e-05 (inactive) | 0.00576 (inactive) | -14.6% (inactive) | -14.8% (inactive)
CCOc1ccc(N(C(C)=O)C2C=CS(=O)(=O)C2)cc1 (stereo not drawn) | 610 | -0.2% (inactive) | -4.3% (inactive) | 104% | -4% (inactive) | 139% | -0.496 (inactive) | -1.8e-05 (inactive) | 0.00613 (inactive) | 3.45% (inactive) | 19.5% (inactive)
N#CC1=C(SCC(=O)c2cc3ccccc3oc2=O)NC(=O)C(C#N)C12CCCC2 (stereo not drawn) | 639 | -36.2% (inactive) | 14.2% (inactive) | 104% | -47.7% (inactive) | 123% | -0.493 (inactive) | -5.2e-05 (inactive) | 0.00421 (inactive) | 23% (inactive) | 31.4% (inactive)
COC(=O)c1ccc(NC2(C#N)C(=O)Nc3ccccc32)cc1 (stereo not drawn) | 246 | 7.6% (inactive) | 15% (inactive) | 95.5% | -208% (inactive) | 116% | -0.408 (inactive) | -1.9e-05 (inactive) | 0.00466 (inactive) | 19% (inactive) | 8.66% (inactive)
CCOC(=O)c1ccc(Oc2nc(SC)nc(N(C)C)n2)cc1 | 467 | 5.5% (inactive) | -5.2% (inactive) | 110% | -308% (inactive) | 133% | -0.34 (inactive) | 7.8e-06 (inactive) | 0.00652 (inactive) | 3.96% (inactive) | 4.44% (inactive)
O=C(NC(=O)c1cccc(F)c1)OC[C@@H]1CCCN2CCCC[C@H]12 | 600 | -5.8% (inactive) | -12.4% (inactive) | 77.9% | -55.2% (inactive) | 113% | -0.491 (inactive) | 1.1e-05 (inactive) | 0.00714 (inactive) | 8.41% (inactive) | 28.6% (inactive)
Cc1ccc(N2CCN(S(=O)(=O)N(C)C)CC2)c(C)c1 | 393 | -2.4% (inactive) | 23.9% (inactive) | 75.5% | -55.1% (inactive) | 107% | -0.559 (inactive) | -3.5e-06 (inactive) | 0.00671 (inactive) | 2.52% (inactive) | 4.97% (inactive)
Cc1ccc(C)c2[nH]c(=O)c(CN(CCN3CCCC3)C(=O)Nc3cccc(Cl)c3)cc12 | 562 | -4.7% (inactive) | 13.8% (inactive) | 67.7% | -35.9% (inactive) | 94.3% | -0.544 (inactive) | -6.8e-05 (inactive) | 0.00448 (inactive) | -139% (inactive) | 78.9% (active)
COc1ccc(NC(=O)N2CCN(c3nc(-c4cccc(OC)c4)cs3)CC2)cc1 | 564 | -7.5% (inactive) | 8.8% (inactive) | 93.9% | -23.1% (inactive) | 104% | -0.478 (inactive) | -3.3e-05 (inactive) | 0.0039 (inactive) | 2.91% (inactive) | -56.5% (inactive)
CCN(CC)Cc1csc(C(N)=O)c1 | 617 | -1.2% (inactive) | 0.5% (inactive) | 102% | -26% (inactive) | 83% | -0.612 (inactive) | -6.9e-06 (inactive) | 0.00652 (inactive) | 5.97% (inactive) | 23.4% (inactive)
Cc1ccsc1C(C(=O)NC1CCCCC1)N(C(=O)Cc1cccs1)C1CC1 (stereo not drawn) | 500 | 0% (inactive) | 16.1% (inactive) | 86.8% | -62.9% (inactive) | 94.1% | -0.35 (inactive) | -4.8e-05 (inactive) | 0.00468 (inactive) | 15.2% (inactive) | 36% (inactive)
CCc1nnc(NC(=O)C2Cc3ccccc3CN2S(=O)(=O)c2cccs2)s1 (stereo not drawn) | 521 | -10.2% (inactive) | -27.6% (inactive) | 116% | -57.1% (inactive) | 117% | -0.482 (inactive) | -2.6e-05 (inactive) | 0.00706 (inactive) | -21.3% (inactive) | -50.1% (inactive)
COC(=O)c1ccccc1NC(=O)C1CC=CCC1C(=O)O (stereo not drawn) | 373 | 4.2% (inactive) | -0.6% (inactive) | 96.6% | 0.7% (inactive) | 98.1% | -0.479 (inactive) | -3.3e-05 (inactive) | 0.00613 (inactive) | 16.2% (inactive) | 22.4% (inactive)
Cc1c(NC(=O)C(C)OC(=O)c2cc3c4ccccc4n(C)c3s2)c(=O)n(-c2ccccc2)n1C (stereo not drawn) | 405 | -1.3% (inactive) | -35.1% (inactive) | 67.6% | -1.3% (inactive) | 107% | -0.481 (inactive) | -3.8e-06 (inactive) | 0.0038 (inactive) | 25.6% (inactive) | 34.4% (inactive)
CCOC(=O)C1=C(C)N=C2SCCC(=O)N2C1c1cc(Br)ccc1OC (stereo not drawn) | 466 | 2.7% (inactive) | -4.8% (inactive) | 108% | -16% (inactive) | 85% | -0.499 (inactive) | 7.4e-06 (inactive) | 0.00736 (inactive) | 17.2% (inactive) | 20.9% (inactive)
CC(=O)NCCOc1cccc(OCCNC(C)=O)c1 | 369 | 2.8% (inactive) | 6.8% (inactive) | 103% | -22.5% (inactive) | 117% | -0.432 (inactive) | 4e-05 (inactive) | 0.00674 (inactive) | -7.84% (inactive) | -11.9% (inactive)
COC(=O)c1ccccc1NC(=O)Cn1ccnc1 | 310 | -5.7% (inactive) | 3.6% (inactive) | 78.1% | -12% (inactive) | 86.6% | -0.591 (inactive) | -6.8e-05 (inactive) | 0.00553 (inactive) | 5.19% (inactive) | 23.4% (inactive)
Cc1cccc(-n2c(=O)cc(N3CCN(c4ccc(F)cc4)CC3)[nH]c2=O)c1 | 605 | 0% (inactive) | 15.8% (inactive) | 50.1% | 15.8% (inactive) | 83.6% | -0.448 (inactive) | -2.5e-05 (inactive) | 0.00544 (inactive) | -5.09% (inactive) | -5.41% (inactive)
CN(C)CCN1C(=O)C(O)=C(C(=O)c2cc3ccccc3o2)C1c1ccc(N(C)C)cc1 (stereo not drawn) | 577 | 5.8% (inactive) | 11.6% (inactive) | 95.2% | 23.3% (inactive) | 109% | -0.549 (inactive) | -2.9e-05 (inactive) | 0.00711 (inactive) | 7.8% (inactive) | 27.2% (inactive)
CCOC(=O)c1cc2c(=O)n3ccccc3nc2n(CC2CCCO2)c1=NC(C)=O (stereo not drawn) | 617 | 3.1% (inactive) | 18.5% (inactive) | 86.7% | 22.2% (inactive) | 100% | -0.441 (inactive) | -1.3e-05 (inactive) | 0.00574 (inactive) | 9.86% (inactive) | 10.8% (inactive)
CCS(=O)(=O)N1CCCC(C(=O)NCc2cccc(OC)c2)C1 (stereo not drawn) | 722 | -5.5% (inactive) | -59.8% (inactive) | 105% | -66.4% (inactive) | 116% | -0.617 (inactive) | -1.9e-05 (inactive) | 0.00403 (inactive) | -3.96% (inactive) | 3.19% (inactive)
